These results are taken from PubChem BioAssay (NCATS).

Several values for one entry are separate records, joined by “and”; a condition that tells them apart may be missing. Equal values may be shown once. Results filed as inconclusive are left out. Activity calls are given as the source filed them. The call rests on the fitted dose curve.
Potency means the concentration at half of the fitted maximal effect.

This test is described as follows: Primary qHTS to identify inhibitors of SARS-CoV-2 cell entry (AID 1645846). Further: nearly all actives have a fitted effect of over 45% in size. Conditions: SARS-CoV-2 pseudovirus cell entry assay, luminescence; activity change, negative = inhibition: at 57.1 µM (top of the series) unless noted; series mostly up to 57.1 µM. The source says:
Assay Provider: Wei Zheng, Ph.D.
National Center for Advancing Translational Sciences, National Institute of Health, Rockville, MD.
SARS-CoV-2 spike protein, within the viral envelope, mediates viral attachment and infection of host cells. The SARS-CoV-2 spike protein specifically binds to the host receptor ACE2 (Angiotensin-converting enzyme 2). This interaction promotes endocytosis of the viral particle, additional events lead to viral-host cell membrane fusion and release of the viral contents, allowing viral replication.
While SARS-CoV-2 requires BSL-3 facilities for live virus work, pseudotyped partices (PP) that incorporate SARS-CoV-2 spike proteins without replication elements could facilitate studies on viral entry mechanisms in a BSL-2 setting. This PP cell entry assay could also enable screening of small molecule compound libraries in BSL-2 setting to identify inhibitors of SARS-CoV-2 cell entry.
PROTOCOL TABLE (format as described by Inglese J, Shamu CE and Guy RK. 2007)
SEQUENCE No. (e.g., 1, 2, 3, etc.); […] (e.g., Cells, Incubation, Reagent, etc.); VALUE and DESCRIPTION.
1. Cells. Seed 1500 HEK293-ACE2 cells (Expi293F with stable expression of human ACE2) in 2 uL/well media (DMEM, 10% FBS, 1x L-glutamine, 1x Pen/Strep, 1 ug/ml puromycin) in white 1536-well assay plates (Greiner #782073).
2. Incubation. Incubate at 37C with 5% CO2 overnight (~16 h).
3. Compounds. Dispense 23 nL/well compounds in DMSO via pin transfer.
4. Incubation. Incubate for 1 hr at 37C 5% CO2.
5. Reagent. Dispense 2 uL/well of SARS-CoV-2-S pseudotyped particles. [a] PPs are produced with murine leukemia virus pseudotyping. [b] SARS-CoV-2-S is Wuhan-Hu-1 sequence (BEI #NR-52420) with C-terminal 19 amino acid truncation.
6. Centrifuge. […]
7. Incubation. Incubate at for 48 hr at 37C 5% CO2
8. Centrifuge. Remove supernatant with gentle centrifugation using a Blue Washer (BlueCat Bio).
9. Reagent. Dispense 4 uL/well of Bright-Glo Luciferase detection reagent (Promega #E2620).
10. Incubation. Incubate for 5 min at room temperature.
11. Detection. Read luminescence signal (Viewlux plate reader, PerkinElmer). Data was normalized with wells containing SARS-CoV-2-S PP as 100%, and wells containing bald PP (no fusion protein) as 0%.
On to `CCCCC(CC)COC(=O)C(C#N)=C(c1ccccc1)c1ccccc1` (stereo not given), for which the activity change, negative = inhibition was -96.1%.

Consider `CCCCCCCCCCCCOS(=O)(=O)O`, for which the activity change, negative = inhibition was -9.15%. The same measure, in the same setting: for `Cc1cccc(N(C)C(=S)Oc2ccc3ccccc3c2)c1` the value was -10.5% and -29.1%; for `CN1C(=O)CC(c2ccccc2)C1=O` (stereo not given), -27.2%. `CC(C)(C)C(=O)C(Oc1ccc(Cl)cc1)n1ccnc1` (stereo not given): the Potency was 20 µM (active). As to `NC(=O)c1ncn([C@@H]2O[C@H](CO)[C@@H](O)[C@H]2O)c1N`, the activity change, negative = inhibition was -18.5% and the outcome was inactive.

With `O=C(CCCN1CCN(c2ccccn2)CC1)c1ccc(F)cc1`, the activity change, negative = inhibition is -24.8%. Regarding `CCN[C@H]1C[C@H](C)S(=O)(=O)c2sc(S(N)(=O)=O)cc21`, the result was inactive and the activity change, negative = inhibition is -17.9%.

Regarding `Cc1c(C(=O)NN2CCCCC2)nn(-c2ccc(Cl)cc2Cl)c1-c1ccc(Cl)cc1`, the activity change, negative = inhibition was -26.4%. As to `NS(=O)(=O)c1cc2c(cc1Cl)NC(C1CC3C=CC1C3)NS2(=O)=O` (stereo not given), the result was inactive.

For `CCOC(=O)C(C)(C)Oc1ccc(Cl)cc1`, the result was inactive and the activity change, negative = inhibition was -63%. `Cc1[nH]c(=O)c(C#N)cc1-c1ccc2nccn2c1`: the compound was classed as inactive. Same read-out and setting: for `O=C(O)COC(=O)Cc1ccccc1Nc1c(Cl)cccc1Cl` the value was “inactive”. As for `C[C@]12CC[C@H](O)CC1=CC[C@@H]1[C@@H]2CC[C@]2(C)C(=O)CC[C@@H]12`, the Potency result was “inactive”. With `CCC1Nc2cc(Cl)c(S(N)(=O)=O)cc2S(=O)(=O)N1` (stereo not given), the result was inactive. Same read-out and setting: in the case of `O=c1[nH]cnc2c1ncn2[C@@H]1O[C@H](CO)[C@@H](O)[C@H]1O` it was “inactive”.

On to `CN(C)C(=S)SC(=S)N(C)C`, for which the Potency was 1 µM (active). Still for that read-out and setting: in the case of `Cc1ccc([N+](=O)[O-])[c]2c1[O][Hg]2` it was 5.62 µM (active). Consider `O=C(c1ccc(F)cc1)C1CCN(CCn2c(=O)[nH]c3ccccc3c2=O)CC1`, for which the activity change, negative = inhibition is -1.25%.

Consider `CN1CCCN=C1COC(=O)C(O)(c1ccccc1)C1CCCCC1` (stereo not given), for which the activity change, negative = inhibition was determined as 4.25%.

With `CCCCCOc1ccc(C2SC(=O)NC2=O)cc1OCC` (stereo not given), the activity change, negative = inhibition was -11.6%. Consider `Cc1c(C)c2c(c(C)c1OC(=O)CCC(=O)OCCO)CC[C@@](C)(CCC[C@H](C)CCC[C@H](C)CCCC(C)C)O2`, for which the Potency is 28.2 µM (active). In the case of `C/C=C/c1ccc(OC)cc1`, the call was inactive.

With `NC(N)=NC(=O)c1nc(Cl)c(N)nc1N`, the activity change, negative = inhibition was -0.658% [at 114 µM] and the outcome was inactive. Turning to `CC(C)C(=O)Nc1cccc(C2CN3CCSC3=N2)c1` (stereo not given), the activity change, negative = inhibition is -6.4%. The same measure, in the same setting: in the case of `C/C(=N/NC(=O)c1ccncc1)C(=O)O` it was -2.02%. In the case of `CCOc1ccc(NC(C)=O)cc1`, the compound was classed as inactive. Same read-out and setting: for `CCCn1cnc2c1c(=O)n(CCCCC(C)=O)c(=O)n2C` the value was “inactive”. Consider `NC(N)=N/N=C/c1c(Cl)cccc1Cl`, for which the activity change, negative = inhibition was -25.8%. For the compound `Oc1ccc(C(O)CNCCCCCCNCC(O)c2ccc(O)c(O)c2)cc1O` (stereo not given), the compound was classed as inactive. For `C=CCN1CC[C@]23CCCC[C@H]2[C@H]1Cc1ccc(O)cc13`, the activity change, negative = inhibition is -14.7%. Consider `O=S(=O)(c1cccc2cnccc12)N1CCCNCC1`, for which the compound was classed as inactive and the activity change, negative = inhibition is -0.418%. For the compound `O=C(Nc1ccc([N+](=O)[O-])cc1Cl)c1cc(Cl)ccc1O`, the Potency was 2.51 µM (active) and 8.91 µM (active). With `CCCSS/C(CCO)=C(\C)N(C=O)Cc1cnc(C)nc1N`, the activity change, negative = inhibition was -57.5%. As to `CCCNC(C)(C)COC(=O)c1ccccc1`, the activity change, negative = inhibition amounted to 3.38%.
